# Tested on: Clostridium difficile
# Test: growth AUC relative to DMSO control (median of replicates) (fraction); higher = more growth (less inhibition), active = hit call of the paper
# Conditions: 20 µM; 24 h;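 active = AUC reduced over 20% with Padj below 0.05 in at least 2 of 3 replicates; inactive = otherwise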
# Procedure, shortened: (§1)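 OD600 was recorded every hour for 24 h in anaerobic monocultures of gut bacteria kept at 37 °C in mGAM, seeded at OD600 0.05 and given 20 µM compound in 1% DMSO. The area under each growth curve was scaled to the plate median of solvent-only wells, or to row and column medians for the industrial chemical plate. Before this step, the minimum OD was set to 0. Reported values are medians of three biological replicates run on separate days.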
row,SMILES,growth AUC
1,Clc1ccc(Cl)cc1,0.987 (inactive)
2,C#CC(C)(C)NC(=O)c1cc(Cl)cc(Cl)c1,0.948 (inactive)
3,CC1CCCCC1NC(=O)Nc1ccccc1 (mixture of isomers),1.01 (inactive)
4,Cc1ccc(N=CN(C)C=Nc2ccc(C)cc2C)c(C)c1,1.04 (inactive)
5,CC(C)N1C(=O)c2ccccc2NS1(=O)=O,0.98 (inactive)
6,CC1(C)CC/C(=C\c2ccc(Cl)cc2)C1(O)Cn1cncn1 (stereo not drawn),0.984 (inactive)
7,CCCN(CCCl)c1c([N+](=O)[O-])cc(C(F)(F)F)cc1[N+](=O)[O-],0.995 (inactive)
8,COC(=O)Nc1nc2ccccc2[nH]1,1.06 (inactive)
9,Cc1cc(C(F)(C(F)(F)F)C(F)(F)F)ccc1NC(=O)c1cccc(I)c1C(=O)NC(C)(C)CS(C)(=O)=O,0.92 (inactive)
10,CC(C)OC(=O)Nc1cccc(Cl)c1,1.01 (inactive)
11,c1coc(-c2nc3ccccc3[nH]2)c1,0.971 (inactive)
12,COC(=O)c1ccccc1S(=O)(=O)NC(=O)Nc1nc(C)nc(OC)n1,1.01 (inactive)
13,Nc1cc(Cl)ccc1Cl,1 (inactive)
14,CCSCc1ccccc1OC(=O)NC,0.972 (inactive)
15,COP(=S)(OC)Oc1ccc([N+](=O)[O-])c(C)c1,0.988 (inactive)
16,CCOC(=O)/C=C(C)/C=C/C[C@@H](C)CCCC(C)C,1.06 (inactive)
17,COc1nn(CSP(=S)(OC)OC)c(=O)s1,0.996 (inactive)
18,CCCCOCN(C(=O)CCl)c1c(CC)cccc1CC,0.979 (inactive)
19,COc1ccc(C(c2ccc(OC)cc2)C(Cl)(Cl)Cl)cc1,0.988 (inactive)
20,CNC(=O)/C(=N/OC)c1ccccc1Oc1ccccc1,1 (inactive)

row,SMILES,growth AUC
1,O=C(O)c1ccc(=O)[nH]c1,1.01 (inactive)
2,c1ccc2c(c1)ccc1c3ccccc3sc21,1.02 (inactive)
3,CC1(C)C(/C=C(\Cl)C(F)(F)F)C1C(=O)OC(C#N)c1cccc(Oc2ccccc2)c1 (stereo not drawn),1.04 (inactive)
4,CNC(=O)Oc1cc(C)cc(C(C)C)c1,0.93 (inactive)
5,CCOP(=S)(OCC)Oc1cc(Cl)c(SC)cc1Cl,1.05 (inactive)
6,O=[N+]([O-])C(Br)(CO)CO,0.996 (inactive)
7,Cc1c(F)c(F)c(COC(=O)[C@@H]2[C@H](/C=C(\Cl)C(F)(F)F)C2(C)C)c(F)c1F (mixture of isomers),1 (inactive)
8,COP(=S)(OC)Oc1ccc(S(C)=O)c(C)c1 (stereo not drawn),1.01 (inactive)
9,CCNc1nc(NCC)nc(SC)n1,0.981 (inactive)
10,CC(C)N(C(=O)SCC(Cl)=C(Cl)Cl)C(C)C,0.994 (inactive)
11,CCOP(=S)(OCC)Oc1ccc([N+](=O)[O-])cc1,1 (inactive)
12,CC(C)[C@@H](Nc1ccc(C(F)(F)F)cc1Cl)C(=O)OC(C#N)c1cccc(Oc2ccccc2)c1 (stereo partly drawn),1.04 (inactive)
13,Fc1ccc(C2(Cn3cncn3)OC2c2ccccc2Cl)cc1 (stereo not drawn),0.995 (inactive)
14,CCCC1COC(Cn2cncn2)(c2ccc(Cl)cc2Cl)O1 (stereo not drawn),0.956 (inactive)
15,CCOC(=O)C(O)(c1ccc(Cl)cc1)c1ccc(Cl)cc1,1.04 (inactive)
16,CC#Cc1cc(C)nc(Nc2ccccc2)n1,0.965 (inactive)
17,CC(C)N(Cc1ccccc1)C(=O)C(C)(C)C,0.937 (inactive)
18,O=c1oc2ccccc2c(O)c1C1CC(c2ccc(-c3ccc(Br)cc3)cc2)Cc2ccccc21 (stereo not drawn),0.263 (active)
19,C[N+](C)(C)CCCl.[Cl-],1 (inactive)

# Tested on: Collinsella aerofaciens
# Test: as above
# Conditions: 20 µM; 24 h
# Procedure, shortened: as §1
row,SMILES,growth AUC
1,Clc1ccc(Cl)cc1,0.972 (inactive)
2,C#CC(C)(C)NC(=O)c1cc(Cl)cc(Cl)c1,0.936 (inactive)
3,CC1CCCCC1NC(=O)Nc1ccccc1 (mixture of isomers),0.976 (inactive)
4,Cc1ccc(N=CN(C)C=Nc2ccc(C)cc2C)c(C)c1,1.01 (inactive)
5,CC(C)N1C(=O)c2ccccc2NS1(=O)=O,0.967 (inactive)
6,CC1(C)CC/C(=C\c2ccc(Cl)cc2)C1(O)Cn1cncn1 (stereo not drawn),0.987 (inactive)
7,CCCN(CCCl)c1c([N+](=O)[O-])cc(C(F)(F)F)cc1[N+](=O)[O-],0.961 (inactive)
8,COC(=O)Nc1nc2ccccc2[nH]1,1.03 (inactive)
9,Cc1cc(C(F)(C(F)(F)F)C(F)(F)F)ccc1NC(=O)c1cccc(I)c1C(=O)NC(C)(C)CS(C)(=O)=O,1.7 (inactive)
10,CC(C)OC(=O)Nc1cccc(Cl)c1,0.963 (inactive)
11,c1coc(-c2nc3ccccc3[nH]2)c1,0.945 (inactive)
12,COC(=O)c1ccccc1S(=O)(=O)NC(=O)Nc1nc(C)nc(OC)n1,0.957 (inactive)
13,Nc1cc(Cl)ccc1Cl,1.01 (inactive)
14,CCSCc1ccccc1OC(=O)NC,1 (inactive)
15,COP(=S)(OC)Oc1ccc([N+](=O)[O-])c(C)c1,0.952 (inactive)
16,CCOC(=O)/C=C(C)/C=C/C[C@@H](C)CCCC(C)C,0.982 (inactive)
17,COc1nn(CSP(=S)(OC)OC)c(=O)s1,1.03 (inactive)
18,CCCCOCN(C(=O)CCl)c1c(CC)cccc1CC,0.928 (inactive)
19,COc1ccc(C(c2ccc(OC)cc2)C(Cl)(Cl)Cl)cc1,0.975 (inactive)
20,CNC(=O)/C(=N/OC)c1ccccc1Oc1ccccc1,0.998 (inactive)

row,SMILES,growth AUC
1,O=C(O)c1ccc(=O)[nH]c1,0.977 (inactive)
2,c1ccc2c(c1)ccc1c3ccccc3sc21,0.99 (inactive)
3,CC1(C)C(/C=C(\Cl)C(F)(F)F)C1C(=O)OC(C#N)c1cccc(Oc2ccccc2)c1 (stereo not drawn),0.969 (inactive)
4,CNC(=O)Oc1cc(C)cc(C(C)C)c1,0.952 (inactive)
5,CCOP(=S)(OCC)Oc1cc(Cl)c(SC)cc1Cl,1.01 (inactive)
6,O=[N+]([O-])C(Br)(CO)CO,1.01 (inactive)
7,Cc1c(F)c(F)c(COC(=O)[C@@H]2[C@H](/C=C(\Cl)C(F)(F)F)C2(C)C)c(F)c1F (mixture of isomers),0.976 (inactive)
8,COP(=S)(OC)Oc1ccc(S(C)=O)c(C)c1 (stereo not drawn),1.03 (inactive)
9,CCNc1nc(NCC)nc(SC)n1,0.996 (inactive)
10,CC(C)N(C(=O)SCC(Cl)=C(Cl)Cl)C(C)C,0.953 (inactive)
11,CCOP(=S)(OCC)Oc1ccc([N+](=O)[O-])cc1,1.03 (inactive)
12,CC(C)[C@@H](Nc1ccc(C(F)(F)F)cc1Cl)C(=O)OC(C#N)c1cccc(Oc2ccccc2)c1 (stereo partly drawn),0.933 (inactive)
13,Fc1ccc(C2(Cn3cncn3)OC2c2ccccc2Cl)cc1 (stereo not drawn),0.99 (inactive)
14,CCCC1COC(Cn2cncn2)(c2ccc(Cl)cc2Cl)O1 (stereo not drawn),0.981 (inactive)
15,CCOC(=O)C(O)(c1ccc(Cl)cc1)c1ccc(Cl)cc1,0.978 (inactive)
16,CC#Cc1cc(C)nc(Nc2ccccc2)n1,0.995 (inactive)
17,CC(C)N(Cc1ccccc1)C(=O)C(C)(C)C,0.92 (inactive)
18,O=c1oc2ccccc2c(O)c1C1CC(c2ccc(-c3ccc(Br)cc3)cc2)Cc2ccccc21 (stereo not drawn),0.911 (inactive)
19,C[N+](C)(C)CCCl.[Cl-],1.02 (inactive)

# Source: the supplement of paper PMC12669032
